Results from PubChem BioAssay AID1159580 (chemical genetic matrix, 2015).
In all, about 5,500 compounds went through this assay and about 2,000 (36%) were called active. About 18% were inconclusive and are not listed. Cut-off read from the data, not from the text of the source: active = normalized growth mostly below about 0.91 (no sharp cut-off); inconclusive = no clear call, values can overlap the other calls; inactive = mostly above about 0.92. This is one part of the list.

Test: chemical genetic growth profiling, strain panel (AID 1159580);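 note: tested at 20 µM; growth read once vehicle control cultures reached saturation at 30 °C; 1 = growth at the plate median or of vehicle wells; lower values mean less growth of the strain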
Conditions: growth OD

Measured: normalized growth

OCC(O)C(O)C(O)C(O)C(O)CO (configuration not stated)
inactive: S. cerevisiae deletion strains, locus YKL009W, strain mrt4, stronger effect = lower value 1.05 | S. cerevisiae deletion strains, locus YKL068W, stronger effect = lower value 0.98 | S. cerevisiae deletion strains, locus YKL085W, strain MDH1 (second series), stronger effect = lower value 1 | S. cerevisiae deletion strains, locus YKL085W, strain MDH1, stronger effect = lower value 1 | S. cerevisiae deletion strains, locus YKL160W, strain elf1, stronger effect = lower value 1.01 | S. cerevisiae deletion strains, locus YKL190W, strain CNB1, stronger effect = lower value 1.02 | S. cerevisiae deletion strains, locus YKR001C, strain vps1, stronger effect = lower value 1.01 | S. cerevisiae deletion strains, locus YKR026C, strain gcn3, stronger effect = lower value 1.01 | S. cerevisiae deletion strains, locus YKR091W, strain srl3, stronger effect = lower value 0.997 | S. cerevisiae deletion strains, locus YLL001W, strain dnm1, stronger effect = lower value 0.995 | S. cerevisiae deletion strains, locus YLL026W, stronger effect = lower value 0.999 | S. cerevisiae deletion strains, locus YLL041C, strain sdh2, stronger effect = lower value 0.998 | S. cerevisiae deletion strains, locus YLR027C, strain aat2, stronger effect = lower value 0.997 | S. cerevisiae deletion strains, locus YLR039C, strain RIC1, stronger effect = lower value 1.14 | S. cerevisiae deletion strains, locus YLR058C, strain SHM2, stronger effect = lower value 1 | S. cerevisiae deletion strains, locus YLR102C, strain apc9, stronger effect = lower value 0.987 | S. cerevisiae deletion strains, locus YLR113W, strain HOG1, stronger effect = lower value 0.965 | S. cerevisiae deletion strains, locus YLR221C, strain rsa3, stronger effect = lower value 1.01 | S. cerevisiae deletion strains, locus YLR258W, strain gsy2, stronger effect = lower value 1 | S. cerevisiae deletion strains, locus YLR262C, strain YPT6 (second series), stronger effect = lower value 1 | S. cerevisiae deletion strains, locus YLR268W, strain sec22, stronger effect = lower value 0.998 | S. cerevisiae deletion strains, locus YLR320W, strain mms22, stronger effect = lower value 0.985 | S. cerevisiae deletion strains, locus YLR330W, strain CHS5, stronger effect = lower value 0.992 | S. cerevisiae deletion strains, locus YLR342W, strain FKS1 (second series), stronger effect = lower value 0.998 | S. cerevisiae deletion strains, locus YLR342W, strain FKS1, stronger effect = lower value 0.993 | S. cerevisiae deletion strains, locus YLR357W, strain rsc2, stronger effect = lower value 0.974 | S. cerevisiae deletion strains, locus YLR370C, strain arc18, stronger effect = lower value 0.999 | S. cerevisiae deletion strains, locus YLR371W, strain rom2, stronger effect = lower value 1.03 | S. cerevisiae deletion strains, locus YLR384C, strain iki3, stronger effect = lower value 0.995 | S. cerevisiae deletion strains, locus YLR418C, strain cdc73, stronger effect = lower value 1 | S. cerevisiae deletion strains, locus YML016C, strain PPZ1, stronger effect = lower value 0.988 | S. cerevisiae deletion strains, locus YML032C, strain rad52, stronger effect = lower value 0.987 | S. cerevisiae deletion strains, locus YML120C, strain ndi1, stronger effect = lower value 0.988 | S. cerevisiae deletion strains, locus YML124C, strain tub3, stronger effect = lower value 0.988 | S. cerevisiae deletion strains, locus YMR058W, strain fet3, stronger effect = lower value 0.997 | S. cerevisiae deletion strains, locus YMR078C, strain ctf18, stronger effect = lower value 0.989 | S. cerevisiae deletion strains, locus YMR125W, strain sto1, stronger effect = lower value 0.973 | S. cerevisiae deletion strains, locus YMR129W, stronger effect = lower value 0.99 | S. cerevisiae deletion strains, locus YMR205C, strain PFK2, stronger effect = lower value 1 | S. cerevisiae deletion strains, locus YMR223W, strain ubp8, stronger effect = lower value 1.01 | S. cerevisiae deletion strains, locus YMR231W, strain pep5, stronger effect = lower value 0.998 | S. cerevisiae deletion strains, locus YMR307W, strain GAS1, stronger effect = lower value 1.12 | S. cerevisiae deletion strains, locus YNL067W, strain RPL9B, stronger effect = lower value 1.02 | S. cerevisiae deletion strains, locus YNL071W, strain lat1, stronger effect = lower value 1 | S. cerevisiae deletion strains, locus YNL153C, strain GIM3, stronger effect = lower value 1.03 | S. cerevisiae deletion strains, locus YNL183C, strain NPR1, stronger effect = lower value 0.932 | S. cerevisiae deletion strains, locus YNL209W, strain ssb2, stronger effect = lower value 1 | S. cerevisiae deletion strains, locus YNL233W, strain BNI4, stronger effect = lower value 1.06 | S. cerevisiae deletion strains, locus YNL248C, strain rpa49, stronger effect = lower value 0.99 | S. cerevisiae deletion strains, locus YNL250W, strain rad50, stronger effect = lower value 0.987 | S. cerevisiae deletion strains, locus YNL271C, strain bni1, stronger effect = lower value 1.01 | S. cerevisiae deletion strains, locus YNL298W, strain CLA4, stronger effect = lower value 0.99 | S. cerevisiae deletion strains, locus YNL307C, strain MCK1, stronger effect = lower value 0.992 | S. cerevisiae deletion strains, locus YNL322C, strain KRE1 (second series), stronger effect = lower value 0.999 | S. cerevisiae deletion strains, locus YNR049C, strain mso1, stronger effect = lower value 0.987 | S. cerevisiae deletion strains, locus YNR052C, strain pop2, stronger effect = lower value 1.03 | S. cerevisiae deletion strains, locus YOL006C, strain TOP1, stronger effect = lower value 1.14 | S. cerevisiae deletion strains, locus YOL012C, strain htz1 0.757 | S. cerevisiae deletion strains, locus YOL147C, strain pex11, stronger effect = lower value 0.998 | S. cerevisiae deletion strains, locus YOR001W, strain rrp6, stronger effect = lower value 1 | S. cerevisiae deletion strains, locus YOR061W, strain CKA2, stronger effect = lower value 0.984 | S. cerevisiae deletion strains, locus YOR069W, strain VPS5, stronger effect = lower value 1 | S. cerevisiae deletion strains, locus YOR070C, strain gyp1, stronger effect = lower value 0.995 | S. cerevisiae deletion strains, locus YOR080W, strain dia2, stronger effect = lower value 0.985 | S. cerevisiae deletion strains, locus YOR083W, strain WHI5, stronger effect = lower value 0.996 | S. cerevisiae deletion strains, locus YOR106W, strain vam3, stronger effect = lower value 1.01 | S. cerevisiae deletion strains, locus YOR136W, strain idh2, stronger effect = lower value 1.01 | S. cerevisiae deletion strains, locus YOR144C, strain elg1, stronger effect = lower value 0.991 | S. cerevisiae deletion strains, locus YOR184W, strain ser1, stronger effect = lower value 0.982 | S. cerevisiae deletion strains, locus YOR231W, strain MKK1, stronger effect = lower value 0.961 | S. cerevisiae deletion strains, locus YOR265W, strain rbl2, stronger effect = lower value 0.989 | S. cerevisiae deletion strains, locus YOR270C, strain vph1, stronger effect = lower value 0.994 | S. cerevisiae deletion strains, locus YOR290C, strain snf2, stronger effect = lower value 0.989 | S. cerevisiae deletion strains, locus YOR316C, strain cot1, stronger effect = lower value 0.984 | S. cerevisiae deletion strains, locus YPL051W, strain arl3, stronger effect = lower value 1 | S. cerevisiae deletion strains, locus YPL055C, strain LGE1, stronger effect = lower value 0.97 | S. cerevisiae deletion strains, locus YPL078C, strain atp4, stronger effect = lower value 0.992 | S. cerevisiae deletion strains, locus YPL106C, strain sse1, stronger effect = lower value 0.989 | S. cerevisiae deletion strains, locus YPL240C, strain hsp82, stronger effect = lower value 0.989 | S. cerevisiae deletion strains, locus YPL241C, strain CIN2, stronger effect = lower value 0.998 | S. cerevisiae deletion strains, locus YPL256C, strain CLN2, stronger effect = lower value 0.968 | S. cerevisiae deletion strains, locus YPR119W, strain clb2, stronger effect = lower value 0.997 | S. cerevisiae deletion strains, locus YPR141C, strain kar3, stronger effect = lower value 0.976 | S. cerevisiae deletion strains, locus YPR163C, strain tif3, stronger effect = lower value 1.01 | S. cerevisiae deletion strains, locus YPR167C, strain met16, stronger effect = lower value 0.993 | S. cerevisiae deletion strains, strain wtn01, stronger effect = lower value 0.997 | S. cerevisiae strains, strain wild type, stronger effect = lower value 1.03
